Results taken from PubChem BioAssay AID1851 (National Center for Advancing Translational Sciences (NCATS), 2009).
Several values for one entry are separate records, joined by “and”; a condition that tells them apart may be missing. Identical values can stand only once. The campaign covered roughly 16,000 compounds. About 4,000 (25%) were called active. Not shown: some 26% with an inconclusive outcome. Not all results are given here. Values without a mark were called inactive. Calls come from the whole dose curve; as a rule, active = well fitted curve in the direction sought with a large enough effect; inconclusive = small, poorly fitted or top-dose-only effect, or effect the other way; inactive = no such curve, though single readings can be large or run the other way.

Each compound was assayed against Cytochrome P450 2C9 (Homo sapiens) (UniProt P11712) (assay: Cytochrome panel assay with activity outcomes). Details: recombinant CYP, pro-luciferin dealkylation, luminescence, p450-cyp2c9; series mostly up to 57.1 µM; activity, negative = inhibition: at the top concentration.
Cytochrome P450 2C9 (Homo sapiens), sequence (P11712 whole entry, looked up): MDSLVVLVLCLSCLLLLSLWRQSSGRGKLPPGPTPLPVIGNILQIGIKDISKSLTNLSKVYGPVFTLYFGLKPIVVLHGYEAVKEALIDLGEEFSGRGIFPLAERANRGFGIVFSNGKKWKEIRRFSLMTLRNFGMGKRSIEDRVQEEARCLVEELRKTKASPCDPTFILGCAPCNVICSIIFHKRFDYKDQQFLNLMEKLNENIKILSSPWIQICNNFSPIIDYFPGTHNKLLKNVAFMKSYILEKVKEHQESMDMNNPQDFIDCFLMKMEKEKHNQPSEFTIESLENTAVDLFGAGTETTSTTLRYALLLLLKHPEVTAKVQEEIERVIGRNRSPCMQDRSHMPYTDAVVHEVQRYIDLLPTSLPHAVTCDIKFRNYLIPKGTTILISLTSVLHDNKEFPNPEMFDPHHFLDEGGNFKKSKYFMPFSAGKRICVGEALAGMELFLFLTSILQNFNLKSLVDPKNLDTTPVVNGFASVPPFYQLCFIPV
% is set by controls: 0 for no effect and ±100 for the full control effect.

`COc1cc(CNCc2cccs2)ccc1OCC(N)=O` was tested. Which “activity, negative = inhibition” value did it give?
Its value is 3.66%.

`CCCCn1cnc2c(cnn2-c2ccc(F)cc2)c1=O` was tested. Which AC50 did it give?
The AC50 was 11.2 µM (active).

How did the activity, negative = inhibition turn out when `C/C(=N\O)c1cccc[n+]1Cc1ccccc1` was run?
Its activity, negative = inhibition is -0.751% [at 11.4 µM].

Which AC50 does the source give for `CC1=C(C(N)=O)C(c2cccs2)n2nc(-c3cccc(Cl)c3)nc2N1` (stereo not drawn) here?
Its AC50 is 12.6 µM (active).

How did the activity, negative = inhibition turn out when `Cc1cccc(CNc2cc(-c3ccc(N(C)C)cc3)ncn2)c1` was run?
Its activity, negative = inhibition is -14.7% [at 2.29 µM].

Which “activity, negative = inhibition” value does the source give for `O=C(NCCCN1CCCC1=O)c1ccc(CNS(=O)(=O)c2ccc(F)cc2)cc1` here?
The value was -31.1%.

With `N[C@@H]1[C@@H]2[C@@H]3C[C@H]4N(CC[C@@]14C(=O)C(=O)O)CC3=CCO[C@@H]2CC(=O)O` as the compound, how does the activity, negative = inhibition read?
Its activity, negative = inhibition is 5.63% [at 11.4 µM].

For `O=C(CCN1C(=O)C2C3C=CC(C3)C2C1=O)Nc1ccc2ncccc2c1` (stereo not drawn), which “activity, negative = inhibition” value is on record?
The value was -29.9%.

How did the activity, negative = inhibition turn out when `CC(C)CO/N=C1/C[C@@H](O)[C@@H](O)[C@@H]2[C@@H]3C(=O)N(Cc4ccc5c(c4)OCO5)C(=O)[C@H]3CC[C@H]12` was run?
Its activity, negative = inhibition is -12.4% [at 11.4 µM].

For `Clc1ccc2c(NC3CCC(N4CCCCC4)CC3)ccnc2c1` (stereo not drawn), which activity, negative = inhibition is on record?
Its activity, negative = inhibition is 10.6% [at 11.4 µM].

Which “activity, negative = inhibition” value does the source give for `O=C1NCCc2c1[nH]c1ccccc21` here?
Its value is -6.41%.

For `N[C@@H](CSS(=O)(=O)O)C(=O)O`, which AC50 is on record?
Its AC50 is 12.6 µM (active).

`CO/N=C\c1ccc(C(=O)N2[C@H](c3ccc(C)cc3)[C@@H](C)CC[C@H]2C(=O)OC)cc1` was tested. Which AC50 did it give?
The AC50 was 2.51 µM (active).

Which AC50 does the source give for `CC(C)OC(=O)c1cc2c(ccn2C)n1CC(=O)N1CCC(Cc2ccccc2)CC1` here?
The AC50 was 14.1 µM (active).

For `CO[C@H]1COC(=O)C/C=C\[C@@H](C)[C@H](OC)COC(=O)[C@H]2CCCN2C(=O)C/C=C\[C@@H]1C`, which activity, negative = inhibition is on record?
The activity, negative = inhibition was 12.3% [at 11.4 µM].

How did the “activity, negative = inhibition” value turn out when `COc1ccc([C@@H]2Sc3ccccc3N(CCN(C)C)C(=O)[C@@H]2OC(C)=O)cc1` was run?
The value was 28.5%.

With `COC(=O)[C@@H]1CC[C@H](C)[C@@H](c2ccc(C)cc2)N1C(=O)c1ccc(/C=N\O[C@@H](C)c2cn([C@H](CO)Cc3ccccc3)nn2)cc1` as the compound, how does the AC50 read?
Its AC50 is 3.16 µM (active) and 2.51 µM (active).

Which AC50 does the source give for `COC(=O)[C@@H]1CC[C@H](C)[C@@H](c2ccc(C)cc2)N1C(=O)c1ccc(/C=N\OC[C@@H](O)[C@H]2O[C@H]3OC(C)(C)O[C@H]3[C@@H]2O)cc1` here?
The AC50 was 2.51 µM (active).

`CN=C(NC#N)NCCSC[C@H]1N=CN=C1C` was tested. Which activity, negative = inhibition did it give?
The activity, negative = inhibition was -19.2% [at 25.6 µM].

How did the activity, negative = inhibition turn out when `Cc1noc(C)c1-c1ccc2ncnc(N3CCC(C(=O)O)CC3)c2c1` was run?
The activity, negative = inhibition was 14.5% [at 2.29 µM].

How did the AC50 turn out when `Cc1ccc(C(=O)C2=C(O)C(=O)N(CCCn3ccnc3)C2c2ccc(OC(C)C)cc2)o1` (stereo not drawn) was run?
Its AC50 is 11.2 µM (active).

With `COC(=O)C/C=C\[C@@H](C)[C@@H](/C=N\O[C@@H](C)c1cn([C@H](CO)Cc2ccccc2)nn1)OC` as the compound, how does the activity, negative = inhibition read?
The activity, negative = inhibition was -11.4% [at 11.4 µM] and -9% [at 11.4 µM].

Which activity, negative = inhibition does the source give for `C[C@@H]1/C=C\CC(=O)OC[C@H](C)C(=O)N[C@@H](C)C(=O)OC1` here?
Its activity, negative = inhibition is 5.57% [at 11.4 µM].

With `O=C(Nc1ccccc1N1CCN(C(=O)c2ccccc2)CC1)c1cc(Br)ccc1Cl` as the compound, how does the AC50 read?
Its AC50 is 2.51 µM (active).

`CC[C@H]1C(=O)OC[C@H]1Cc1cncn1C` was tested. Which activity, negative = inhibition did it give?
Its activity, negative = inhibition is -28.6% [at 25.6 µM].

With `Cc1ncc([N+](=O)[O-])n1CCO` as the compound, how does the activity, negative = inhibition read?
The activity, negative = inhibition was -6.17% [at 25.6 µM].

With `COc1cccc2c1C(=N)c1c(O)c3c(c(O)c1C2=O)C[C@](O)(C(C)=O)C[C@@H]3O[C@H]1C[C@H](N)[C@@H](O)[C@H](C)O1` as the compound, how does the activity, negative = inhibition read?
The activity, negative = inhibition was -16.6% [at 11.4 µM].

`CCn1c(=O)cc(SCC(=O)N2CCN(C(=O)c3ccco3)CC2)c2ccccc21` was tested. Which “activity, negative = inhibition” value did it give?
Its value is 2.34%.

`CC1=N[C@@](C)(COC(=O)[C@]2(C)N[C@](C)(CO)CO2)COC1=O` was tested. Which “activity, negative = inhibition” value did it give?
Its value is 11% [at 11.4 µM].

`CCNc1ncc2nc(C)c(=O)n(Cc3cccc(OC)c3)c2n1` was tested. Which AC50 did it give?
Its AC50 is 15.8 µM (active).

With `c1ccc(-c2nnn(CCN3CCCCC3)n2)cc1` as the compound, how does the activity, negative = inhibition read?
The activity, negative = inhibition was 3.45% [at 11.4 µM].

How did the AC50 turn out when `CC(C)(C)c1[nH]nc2c1C(c1ccc(OC(=O)c3ccco3)cc1)C(C#N)=C(N)O2` (stereo not drawn) was run?
Its AC50 is 4.47 µM (active).

How did the AC50 turn out when `Cc1ccc(-c2c3c(nc4sc(C(N)=O)c(N)c24)CCC3)cc1` was run?
Its AC50 is 8.91 µM (active).

Which activity, negative = inhibition does the source give for `COc1ccc(COC(=O)N/N=C2/C[C@@H](O)[C@@H](O)[C@@H]3[C@@H]4C(=O)N(c5cccc(Oc6ccccc6)c5)C(=O)[C@H]4CC[C@H]23)cc1` here?
Its activity, negative = inhibition is -15.2% [at 11.4 µM].

For `COC(=O)Cc1cc(=O)n2[nH]c(C)c(-c3ccccc3)c2n1`, which “activity, negative = inhibition” value is on record?
The value was 3.63%.

Which activity, negative = inhibition does the source give for `CO[C@@H]1COC(=O)[C@H]2CCCN2C(=O)[C@@H](C)COC(=O)CCC[C@H]1C` here?
The activity, negative = inhibition was 1.93% [at 11.4 µM].

With `CCOc1ncccc1C(=O)OCC(=O)Nc1cc(C)ccc1C` as the compound, how does the AC50 read?
Its AC50 is 8.91 µM (active).

With `COc1ccc(N(CC(=O)NCc2cccc(OC)c2)S(=O)(=O)c2c(C)noc2C)cc1` as the compound, how does the AC50 read?
Its AC50 is 7.94 µM (active).
